Active and inactive are the calls of the source.

Experiment [1] concerns Human papillomavirus type 1a protein E7 (residues 44-93). Put plainly: HPV1a E7 fragment binders on microarrays, primary screen, biochemical, small-molecule microarray, residues 44-93, 635 nm fluorescence (AID 1108).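 Further: E7 fragment applied at 1 µg/mL in TBST for 1 h at 4 C; score combines spot fluorescence with its signal to noise ratio.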 The conditions noted are these: small-molecule microarray binding, fluorescence 635 nm; higher = more signal.
Experiment [2] in a line: modulators of HCV replicon luciferase signal, primary screen, HCV replication inhibitor project, Huh7 cells, luciferase reporter (AID 1109).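 Further: huh7 hepatoma cells harbouring a luciferase neomycin HCV replicon reporter; luciferase luminescence as measure of HCV replicon replication; test concentration not given here.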 The note with it: 48 h, higher = more signal.
Experiment [3] concerns the target Left-right determination factor 2 (Homo sapiens) (UniProt O00292). The experiment in a line: LEFTY2 binders on small-molecule microarrays, primary screen, biochemical, small-molecule microarray, 635 nm fluorescence scan (AID 1110). The note with it: LEFTY2 binding, higher = more signal.
In experiment [4] the target is Calmodulin-1 (Homo sapiens) (UniProt P0DP23). The experiment in a line: CALM1 binders on microarrays, EGTA buffer, profiling panel, biochemical, small-molecule microarray, Cy5-labelled CALM1 (AID 1111).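 Further: labelled calmodulin applied in Tris saline Tween buffer holding calcium plus EGTA and DTT.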 The note with it: Cy5-CALM1 binding fluorescence, higher = more signal.
Experiment [5] shares this target. Put plainly: calcium-bound CALM1 binders on microarrays, profiling panel, artefact control for SMM control-protein annotation, biochemical, small-molecule microarray, Cy5-labelled CALM1, plus calcium (AID 1112).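 Further: score merges spot fluorescence with signal to noise from triplicate slides.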 The note with it: Cy5-CALM1 binding fluorescence, higher = more signal.
Experiment [6] in a line: small-molecule microarray binders of probe aWnt5a, primary screen, biochemical, biotinylated probe, 635/667 nm fluorescence (AID 1113).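 Further: score merges 667 nm fluorescence intensity with signal-to-noise per printed feature.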 The conditions noted are these: higher = more signal.
A short description of experiment [7]: small-molecule microarray binders of probe aShh, primary screen, biochemical, biotinylated probe, 635/667 nm fluorescence (AID 1114).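 Further: probe is biotin-labelled aShh protein from a stem cell growth factor screen; measures binding of labelled protein to compounds printed on the slide; score merges feature fluorescence at 667 nm with signal-to-noise.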 The note with it: higher = more signal.
A short description of experiment [8]: small-molecule microarray binders of probe aNog, primary screen, biochemical, biotinylated probe, 635/667 nm fluorescence (AID 1115).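 Further: probe is biotinylated aNog protein used at 0.15 µg/mL for 1 h at 4 C; z-score combines 667 nm fluorescence of each spot with its signal to noise.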 The note with it: higher = more signal.
For experiment [9], the target named is Torsin-1A-interacting protein 1 (Homo sapiens) (UniProt Q5JTV8). The experiment in a line: LAP1 binders from COS7 cell lysate, primary screen, small-molecule microarray, 635/667 nm fluorescence (AID 1116). The note with it: COS7-hLAP1 lysate binding, 635 nm fluorescence, higher = more signal.
Torsin-1A-interacting protein 1 (Homo sapiens), sequence (Q5JTV8 whole entry, looked up): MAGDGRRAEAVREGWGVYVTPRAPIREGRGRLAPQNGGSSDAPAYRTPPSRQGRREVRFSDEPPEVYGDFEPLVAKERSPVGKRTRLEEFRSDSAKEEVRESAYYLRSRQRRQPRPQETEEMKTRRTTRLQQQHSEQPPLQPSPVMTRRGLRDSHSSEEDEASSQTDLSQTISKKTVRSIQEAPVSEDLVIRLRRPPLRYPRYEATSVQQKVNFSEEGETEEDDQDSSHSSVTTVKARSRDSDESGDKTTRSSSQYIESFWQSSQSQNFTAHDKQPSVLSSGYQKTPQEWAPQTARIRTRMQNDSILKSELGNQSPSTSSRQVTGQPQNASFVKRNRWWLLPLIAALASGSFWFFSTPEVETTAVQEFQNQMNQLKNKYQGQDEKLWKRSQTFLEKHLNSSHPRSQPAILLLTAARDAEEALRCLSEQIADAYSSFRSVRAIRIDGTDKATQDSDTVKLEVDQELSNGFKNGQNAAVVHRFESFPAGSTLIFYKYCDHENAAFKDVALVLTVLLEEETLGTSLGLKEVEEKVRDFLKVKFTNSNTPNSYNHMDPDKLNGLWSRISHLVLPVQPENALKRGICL
Experiment [10] has as its target Alpha-bungarotoxin (Bungarus multicinctus) (UniProt P60615). Put plainly: alpha-bungarotoxin binders on microarray, profiling panel, artefact control for SMM control protein annotation, biochemical, small-molecule microarray, Alexa647 label, 635/667 nm fluorescence (AID 1117). The conditions noted are these: alpha-BTX-A647 binding fluorescence, higher = more signal.

The target in another experiment is Albumin (Bos taurus) (UniProt P02769). The experiment in a line: bovine serum albumin binders on microarray, profiling panel, artefact control for SMM control protein annotation, biochemical, small-molecule microarray, Alexa647 label, 635/667 nm fluorescence (AID 1118).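 Further: score merges 667 nm emission intensity and signal-to-noise per printed compound spot.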 The note with it: BSA-A647 binding, fluorescence 635 nm, higher = more signal.
Albumin (Bos taurus), sequence (P02769 whole entry, looked up): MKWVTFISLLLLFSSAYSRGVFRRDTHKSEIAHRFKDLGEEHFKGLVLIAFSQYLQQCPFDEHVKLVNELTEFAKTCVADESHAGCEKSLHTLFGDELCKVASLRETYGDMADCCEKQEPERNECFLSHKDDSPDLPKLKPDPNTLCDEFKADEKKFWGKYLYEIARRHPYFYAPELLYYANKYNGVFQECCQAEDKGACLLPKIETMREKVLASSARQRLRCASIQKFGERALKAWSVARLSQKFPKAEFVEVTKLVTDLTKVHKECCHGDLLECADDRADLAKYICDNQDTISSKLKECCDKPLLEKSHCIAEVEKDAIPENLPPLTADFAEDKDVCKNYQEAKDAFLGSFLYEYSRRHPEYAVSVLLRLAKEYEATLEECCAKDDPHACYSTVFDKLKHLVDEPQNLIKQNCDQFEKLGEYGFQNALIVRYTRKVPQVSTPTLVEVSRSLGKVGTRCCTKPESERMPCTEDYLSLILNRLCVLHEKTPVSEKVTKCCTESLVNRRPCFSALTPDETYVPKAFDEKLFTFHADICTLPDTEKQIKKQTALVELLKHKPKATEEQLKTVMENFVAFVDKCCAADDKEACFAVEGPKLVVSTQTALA
Experiment [11] is described as follows: small-molecule microarray binders of probe aXIP, primary screen, biochemical, NeuroSMM set, 635/667 nm fluorescence (AID 1119).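 Further: probe is the protein aXip251-270 applied at 1 µg/mL to compound-printed slides; binding of probe to printed compounds measured as 667 nm fluorescence plus signal to noise.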 The conditions noted are these: higher = more signal, called active from +8 up or from −8 down.
Experiment [12] is described as follows: small-molecule binders of probe aNOTCH3, primary screen, biochemical, small-molecule microarray, 635/667 nm fluorescence (AID 1120).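 Further: probe is a biotin-tagged antibody raised against NOTCH3 rather than NOTCH3 protein; score merges spot fluorescence near 667 nm with spot signal to noise.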 The conditions noted are these: higher = more signal.
The nature of experiment [13]: small-molecule binders of probe aNOTCH2, primary screen, biochemical, small-molecule microarray, 635/667 nm fluorescence (AID 1121).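 Further: score merges feature fluorescence read at 667 nm with its signal to noise.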 The conditions noted are these: higher = more signal.
The target of experiment [14] is Carbonic anhydrase 2 (Homo sapiens) (UniProt P00918). The experiment in a line: CAII small-molecule binders, profiling panel, biochemical, small-molecule microarray, Alexa647-labelled CAII (AID 1122). The note with it: CAII-A647 binding fluorescence, higher = more signal.
Experiment [15] can be described thus: COS7 lysate on small-molecule microarray, probe aHis, 635 nm (AID 1123).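 Further: z-score combines 667nm fluorescence intensity with signal-to-noise per printed compound spot.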 The note with it: COS7 cell lysate, fluorescence, higher = more signal.
Experiment [16] in a line: compound binding in COS7 lysate, probe aLAP1, primary screen, cell lysate, small-molecule microarray (AID 1124).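 Further: lysate comes from COS7 cells expressing LAP1 and is applied at 0.3 µg/mL; score merges spot fluorescence near 667 nm with signal-to-noise over triplicate slides.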 The conditions noted are these: probe aLAP1, fluorescence, higher = more signal.
The subject of a further experiment is Sam68 (KHDRBS1). Put plainly: Sam68 small-molecule binders, primary screen, biochemical, small-molecule microarray, 635 nm fluorescence (AID 1125).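 Further: score merges 667 nm channel intensity with signal to noise over triplicate slides.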 The conditions noted are these: small-molecule microarray binding, higher = more signal.
Experiment [17] deals with Chordin-like protein 2 (CHRDL2). The experiment in a line: CHRDL2 small-molecule binders, primary screen, biochemical, small-molecule microarray, 635 nm fluorescence (AID 1126).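 Further: printed compound slides probed with Chrdl2 protein at 4 µg/mL for 1 h at 4 C; score merges 667 nm emission intensity with signal to noise over three replicate slides.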 The note with it: small-molecule microarray binding, fluorescence 635 nm; higher = more signal.
Experiment [18] deals with Concanavalin-A (Canavalia ensiformis) (UniProt P02866). Put plainly: ConA small-molecule binders, primary screen, artefact control for SMM control protein annotation, biochemical, small-molecule microarray, Alexa647 label, 635 nm (AID 1127).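 Further: z combines 667 nm emission intensity with signal-to-noise across three replicate slides.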 The conditions noted are these: ConA-A647 binding fluorescence, higher = more signal.
Concanavalin-A (Canavalia ensiformis), sequence (P02866 whole entry, looked up): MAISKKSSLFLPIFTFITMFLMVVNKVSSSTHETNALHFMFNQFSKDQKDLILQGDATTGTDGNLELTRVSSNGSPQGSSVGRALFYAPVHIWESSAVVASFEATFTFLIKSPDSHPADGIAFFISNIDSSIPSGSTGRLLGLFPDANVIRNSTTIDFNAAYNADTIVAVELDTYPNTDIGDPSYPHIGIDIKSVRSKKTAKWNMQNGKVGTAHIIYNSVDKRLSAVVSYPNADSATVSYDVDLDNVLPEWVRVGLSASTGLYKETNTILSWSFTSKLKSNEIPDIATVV

Alpha-bungarotoxin (Bungarus multicinctus), sequence (P60615 whole entry, looked up): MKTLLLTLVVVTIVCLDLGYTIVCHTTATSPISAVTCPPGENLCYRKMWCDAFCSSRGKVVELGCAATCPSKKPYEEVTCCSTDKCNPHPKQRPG
Left-right determination factor 2 (Homo sapiens), sequence (O00292 whole entry, looked up): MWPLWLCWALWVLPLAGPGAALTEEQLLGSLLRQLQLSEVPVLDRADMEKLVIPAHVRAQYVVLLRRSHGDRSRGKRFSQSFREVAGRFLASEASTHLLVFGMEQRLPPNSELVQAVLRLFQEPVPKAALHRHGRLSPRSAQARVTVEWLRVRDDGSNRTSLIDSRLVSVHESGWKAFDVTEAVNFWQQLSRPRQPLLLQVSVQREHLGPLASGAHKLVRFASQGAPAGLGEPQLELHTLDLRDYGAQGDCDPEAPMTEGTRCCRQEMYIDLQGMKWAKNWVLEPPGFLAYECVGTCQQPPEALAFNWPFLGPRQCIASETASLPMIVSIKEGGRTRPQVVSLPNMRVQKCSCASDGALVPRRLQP

On to `O=C(NC1CC1)[C@@H]1c2ccccc2C(=O)N(Cc2cc(F)cc(C(F)(F)F)c2)[C@H]1c1ccc(CO)cc1`, for which the composite z-score was 0.558 in [1]; -1.05 in [3]; -0.768 in experiment [4]; -0.628 in [5]; -0.161 in [6]; -0.0709 in experiment [7]. For the same compound, the composite z-score is 0.0308 in experiment [8]; 0.0706 in experiment [9]; -0.405 in [10]; 0.416 with Albumin (Bos taurus); -0.182 in experiment [12]; -0.112 in [13]. Besides, the composite z-score is 0.237 in [14]; 0.668 in experiment [15]; 0.747 in experiment [16]; 0.521 in the experiment on Sam68 (KHDRBS1); -0.791 in [17]; 0.0427 in experiment [18]. The z-score in [2] was -0.509. Moreover, the composite Z-score in experiment [11] was -0.0461 (inactive).

Regarding `Cc1ccc([C@H]2C(C(=O)O)=CCN2S(=O)(=O)c2ccc(C)cc2)cc1`, the composite z-score in [1] is 0.964; in experiment [3] it was -0.441; in [4] it was 0.659; in experiment [5] it was 0.261; in experiment [6] it was -0.001; in experiment [7], -0.0709. Besides, the composite z-score in experiment [8] was -0.333; in [9], 1.54; in experiment [10], 0.705; in the experiment with Albumin (Bos taurus), 0.899; in experiment [12], -0.0299; in [13] it was -0.109. Moreover, the composite z-score in experiment [14] is 0.825; in experiment [15], 1.21; in [16] it was 0.584; in the experiment on Sam68 (KHDRBS1), 0.539; in experiment [17], -0.518; in [18], 1.02. Also, the z-score in experiment [2] was -1.02. For the same compound, the composite Z-score in experiment [11] was -0.168 (inactive).

Take `COc1ccc([Si](C)(C)[C@@H]2[C@@H](CCn3cc([C@H](O)c4ccccc4)nn3)O[C@]3(C(=O)N(Cc4cccc(N5CCC5=O)c4)c4ccccc43)[C@H]2C)cc1`: the composite z-score in experiment [1] is -0.206; in [3], 0.187; in [4], -0.15; in [5], -0.263; in [6] it was -0.0919; in experiment [7], -0.0035. For the same compound, the composite z-score in experiment [8] is -0.0211; in experiment [9], 0.392; in experiment [10], 0.0808; in the experiment with Albumin (Bos taurus), -0.185; in [12] it was -0.152; in [13], -0.0598. The composite z-score in experiment [14] was -0.105; in experiment [15] it was 0.288; in experiment [16], 0.0413; in the experiment on Sam68 (KHDRBS1), -0.233; in [17], 0.422; in experiment [18] it was 0.0651. The compound also came in with a z-score in experiment [2] of -2.78. In addition, the composite Z-score in [11] was -0.0405 (inactive).

As to `CCOc1cc(C(O)C2C=CC3C(=O)N(c4ccccc4)C(=O)C3N2Nc2ccc(C(C)C)cc2)ccc1O` (stereo not given), the composite z-score was 1.45 in [1]; -0.211 in experiment [3]; 0.983 in [4]; -0.0316 in experiment [5]; 0.0433 in experiment [6]; -0.0119 in [7]. The composite z-score in experiment [8] was 1.2; in [9], -0.102; in [10], 1.91; with Albumin (Bos taurus), 0.925; in [12] it was 0.15; in experiment [13] it was -0.0274. In addition, the composite z-score in [14] was 0.79; in [15] it was 2.63; in experiment [16], 0.33; in the experiment with Sam68 (KHDRBS1), 1.29; in [17] it was 0.161; in experiment [18] it was 1.09. This compound also came in with a z-score in [2] of -0.517. In experiment [11], the composite Z-score was 0.203 (inactive).

For the compound `[N-]=[N+]=NCc1ccccc1[C@@H]1OC(c2ccc(OCCCO)cc2)=N[C@]1(CCS(=O)(=O)c1ccccc1)C(N)=O`, the composite z-score stood at 1.5 in experiment [1]; 0.767 in experiment [3]; 0.731 in experiment [4]; 0.242 in experiment [5]; 0.164 in experiment [6]; 0.5 in experiment [7]. Further, the composite z-score in [8] worked out at 0.769; in experiment [9], 1.81; in [10] it was 2.19; with Albumin (Bos taurus), 0.0943; in experiment [12] it was 0.369; in [13], 0.0703. Besides, the composite z-score in [14] is 0.637; in experiment [15], 3.29; in experiment [16] it was 0.247; in the experiment with Sam68 (KHDRBS1) it was 1.28; in experiment [17], 1.1; in experiment [18], 0.971. Moreover, the z-score in experiment [2] worked out at 1.35. In addition, in experiment [11], the composite Z-score was 0.466 (inactive).

The record behind these values is PubChem BioAssay.
